High-throughput results deposited in PubChem by several laboratories.
In the library only some 3.9% were active in any assay of this set; here they are far more common.
3CLpro inhibitor – SARS-CoV 3CLpro protease inhibition | recombinant SARS-CoV 3CLpro, quenched FRET peptide cleavage | inhibition, % at 6 µM | 290,000 compounds, 0.14% hits | P0C6X7 | AID 1706; in the data active = inhibition above about 12%
Vc quorum ag – inducers of Vibrio cholerae quorum light production without autoinducers | 350,000 compounds, 0.16% hits | V. cholerae BH1578 lux reporter, luminescence, 6 h | activation, % at 18.7 µM; in the data active = activation mostly above about 9.7%, no sharp cut-off
PrPC surface inh – reduces human prion protein on the cell surface. P04156. cell surface PrPC, TR-FRET read-out. inhibition, % at 13.8 µM. 370,000 compounds, 0.43% hits. AID 720596; in the data active = inhibition above about 24%
GDH-TPI counter – inhibits GDH-TPI coupling enzymes, artifact for Mtb FBA screen. inhibition, % at 4.8 µM. AID 588335. GDH-TPI coupled enzyme counterscreen, NADH absorbance. 360,000 compounds, 1.2% hits; in the data active = inhibition above about 30%
Mtb FBA inh – inhibits M. tuberculosis FBA enzyme | 360,000 compounds, 2.3% hits | purified M. tuberculosis FBA, fluorescence read-out | inhibition, % at 1 µM | P9WQA3; in the data active = inhibition above about 27%
Target sequence (P9WQA3 whole entry, looked up): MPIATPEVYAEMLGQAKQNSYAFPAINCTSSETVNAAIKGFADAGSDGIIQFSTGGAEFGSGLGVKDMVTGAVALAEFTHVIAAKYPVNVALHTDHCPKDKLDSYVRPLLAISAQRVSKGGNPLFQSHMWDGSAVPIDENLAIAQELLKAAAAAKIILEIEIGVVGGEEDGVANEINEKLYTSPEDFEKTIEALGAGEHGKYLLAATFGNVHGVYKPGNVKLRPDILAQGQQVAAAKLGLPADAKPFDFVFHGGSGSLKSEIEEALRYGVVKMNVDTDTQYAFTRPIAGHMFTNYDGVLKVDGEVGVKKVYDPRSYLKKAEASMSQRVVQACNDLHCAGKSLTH
Of the large screens only hits and unclear results are named; the others gave an inactive call; ! = not confirmed by another sample.

COc1ccc(C(=O)c2ccc3oc(-c4ccc(OC)cc4)c(C#CCCO)c3c2)cc1	none (no result: 3CLpro inhibitor)
Cc1ccc(NC(=O)/C=C/c2ccco2)nc1	GDH-TPI counter 32.1
COc1ccc2oc(C(=O)OCC(=O)Nc3ccccc3OC)c(C)c2c1	none (no result: 3CLpro inhibitor, PrPC surface inh)
COc1ccc(OCc2nn3c(-c4ccccc4)nnc3s2)cc1	none (no result: 3CLpro inhibitor, Vc quorum ag, GDH-TPI counter, Mtb FBA inh)
C=C1C(=O)[C@]23C[C@H]1CCC2[C@@]1(C)C(C[C@@H]3O)[C@](C)(C(=O)OC)CC[C@@H]1OC(C)=O (stereo partly drawn)	PrPC surface inh 68 (no result: 3CLpro inhibitor, Vc quorum ag, GDH-TPI counter)
COC(=O)C(C)Oc1cc(OC(C)C(=O)OC)c2c(C)c(Cl)c(=O)oc2c1 (stereo not drawn)	Mtb FBA inh active
CC(c1ccccc1)N1CC[C@H]2C=CC[C@@H](C(=O)Nc3cccc(Cl)c3)[C@H]2C1=O (stereo partly drawn)	none (no result: 3CLpro inhibitor, Vc quorum ag, GDH-TPI counter, Mtb FBA inh)
Cc1ccc(S(=O)(=O)/C(C#N)=C/c2c(N3CC(C)OC(C)C3)nc3ccccn3c2=O)cc1 (stereo not drawn)	none
Cc1ccc(/C=N/NC(=O)c2c[nH]c3ccccc23)o1	GDH-TPI counter 59 (no result: PrPC surface inh)
O=c1[nH]c(/C=C\c2cccc(F)c2)nc(O)c1[N+](=O)[O-]	GDH-TPI counter 31
O=C(/C=C/c1ccc(O)c(O)c1)O[C@@H]1C[C@](O)(C(=O)O)C[C@@H](O)[C@H]1O	GDH-TPI counter 49.8! (no result: 3CLpro inhibitor)
Cc1ccc(/C=N\NC(=O)/C(=C\Nc2nccc(C)n2)NC(=O)c2ccccc2)cc1	GDH-TPI counter 94.9
CCC(=O)N1N=C(c2ccc(C)o2)CC1c1ccc(Br)cc1 (stereo not drawn)	none
Cc1cc(C)nc(NS(=O)(=O)c2ccc(N/C=C/C(=O)c3ccc(Cl)cc3)cc2)n1	GDH-TPI counter 31.9
COc1ccc2cc(C(=O)C3CCCN(C(=O)c4ccnn4C)C3)ccc2c1 (stereo not drawn)	Mtb FBA inh 155
COC(=O)c1c(N)n(-c2ccc(NC(C)=O)cc2)c2nc3ccccc3nc12	Mtb FBA inh 109
CC(NC(=O)Nc1nnc(C(F)(F)F)s1)(C(F)(F)F)C(F)(F)F	PrPC surface inh 57
O=C(N/N=C/C=C/c1ccccc1)c1ccncc1	GDH-TPI counter 37
Oc1c(C(Nc2nccs2)c2ccc(C(F)(F)F)cc2)ccc2cccnc12 (stereo not drawn)	Mtb FBA inh 123.6
Cc1c(OC(C)C(=O)NCCN2CCOCC2)ccc2c3c(c(=O)oc12)CCC3 (stereo not drawn)	none
CCn1ncc(S(=O)(=O)Nc2cc(Cl)ccc2C)c1C	none
O=S(=O)(c1ccc(Nc2ccc(-c3ccc4c(c3)OCCO4)nn2)cc1)N1CCCC1	GDH-TPI counter 34
CCOC(=O)CSc1nc2nc(Cl)c(Cl)nc2[nH]1	GDH-TPI counter 33, Mtb FBA inh active (no result: 3CLpro inhibitor)
CC(C)c1cccc(-c2ccc3c(c2)S(=O)(=O)c2cccc(C(=O)NCc4ccco4)c2C3=O)c1	none (no result: 3CLpro inhibitor)
CCCCCCCCNS(=O)(=O)/C=C/c1ccccc1CNC(=O)OC(C)(C)C	none (no result: 3CLpro inhibitor, Vc quorum ag, GDH-TPI counter, Mtb FBA inh)
COc1ccc(C2=Nn3c(nnc3-c3ccccc3)SC2)cc1OC	none
COc1ccccc1N=c1oc2cc(O)ccc2cc1C(=O)NCC1CCCO1 (stereo not drawn)	Mtb FBA inh active
O=C(NCCC1=CCCCC1)c1ccc(Cl)cc1	none (no result: Vc quorum ag, PrPC surface inh, GDH-TPI counter, Mtb FBA inh)
CCc1c(C)c2cc(Cl)c(O)c(CN3CCCC3)c2oc1=O	Mtb FBA inh active
Cc1ccc(C)c(NC(=S)N(C)CCO)c1	none (no result: Vc quorum ag)
Cc1ccc(S(=O)(=O)N2[C@@H](c3ccc(Cl)cc3)C(C(=O)OC(C)(C)C)=CC[C@H]2c2ccc(Cl)c(Cl)c2)cc1	none (no result: 3CLpro inhibitor, Vc quorum ag, GDH-TPI counter)
Cc1ccc2nc3c(cc(C#N)c(=O)n3-c3nccs3)c(=O)n2c1	Mtb FBA inh active
CNc1oc(-c2ccc(Cl)cc2)nc1C#N	Mtb FBA inh active
COCCCn1c(C(=O)N2CCOCC2)cc2c(=O)n3ccccc3nc21	Mtb FBA inh active
COc1ccc2cc(C(=O)NCCc3ccccc3)[nH]c2c1	none
Cc1ccc(S(=O)(=O)NC(CC(C)C)C(=O)N2CCN(C/C=C/c3ccccc3)CC2)cc1 (stereo not drawn)	none (no result: 3CLpro inhibitor)
CCOc1ccc(OCC)c(NS(=O)(=O)c2cn(C)cn2)c1	none
CCc1ccc(C2=CSC3=NCCN23)cc1	none
O=C(NCCCN1CCOCC1)c1ccc2c(=O)n(CCc3ccccc3)c(=O)[nH]c2c1	none
CN1C(C)(C)CC(O)(C(=O)O)CC1(C)C	none (no result: 3CLpro inhibitor, Vc quorum ag, GDH-TPI counter)
O=C(NCCC1=CCCCC1)c1ccc(=O)oc1	GDH-TPI counter 52.4 (no result: Vc quorum ag)
O=C(C[C@H]1C/C=C\CCC(=O)O[C@@H](c2ccccc2)CNC1=O)NCCO	none (no result: 3CLpro inhibitor)
Cc1c(-n2c(SCC(=O)C(C)(C)C)nc3ccccc3c2=O)c(=O)n(-c2ccccc2)n1C	Mtb FBA inh 145
CCOC(=O)C1CCN(C(=O)c2cc3cc4ccc(C)cc4nc3o2)CC1	GDH-TPI counter 32
COc1ccc2cc3c(N)nn(C(=O)c4ccc(F)cc4)c3nc2c1	GDH-TPI counter 41.2
O=c1[nH]c(-c2ccccc2)cn1C1CCN(Cc2ccc(-c3nc4ccc(Br)cc4nc3-c3ccccc3)cc2)CC1	PrPC surface inh 31 (no result: 3CLpro inhibitor, Vc quorum ag, GDH-TPI counter, Mtb FBA inh)
Cc1ccc(-c2cc(-c3ccccc3Cl)c(C#N)c(N)n2)o1	none
O=C(Nc1ccnn1C1CCN(CCCc2ccccc2)CC1)c1cccc(F)c1	none (no result: Vc quorum ag)
Brc1ccc(CSc2nnc3ccccn23)cc1	none
CC1(CC(=O)N/N=C/c2ccc(-c3ccc(C(=O)O)cc3)o2)OCCO1	GDH-TPI counter 60
Cc1ccc(-c2c(NC(=O)Nc3ccc(F)cc3)nc3ncccn23)cc1	none (no result: 3CLpro inhibitor, Vc quorum ag, GDH-TPI counter, Mtb FBA inh)
COc1ccccc1Cc1c(-c2ccc(OC)c(OC)c2)nc2c(Cl)cc(C(F)(F)F)cn12	none (no result: 3CLpro inhibitor, Vc quorum ag, GDH-TPI counter, Mtb FBA inh)
CCOC(=O)C1=NN(c2ccccc2)C2C(=O)N(c3ccccc3OC)C(=O)C12 (stereo not drawn)	GDH-TPI counter 38
CCOC(=O)c1ccc(Nc2c(CC)c(C)nc3ncnn23)cc1	GDH-TPI counter 32.0
CC(=O)Nc1nc2n(n1)C(c1ccc(F)cc1)C=C(c1ccccc1)N2 (stereo not drawn)	none
COc1ccc2c(c1)c1ncn(CCN3CCNCC3)c(=O)c1n2C	Mtb FBA inh 129.5
COc1cccc(C(=O)N/N=c2/oc3ccccc3cc2C(N)=O)c1	none
COc1cc(/C=C(/C(=O)c2cccs2)c2nc3ccccc3[nH]2)cc(OC)c1O	GDH-TPI counter 43.4
C=C(C)Cn1c2ccc(NC(=O)CCc3cccc(Cl)c3)cc2c(=O)n1C	Mtb FBA inh active (no result: 3CLpro inhibitor)
CCOC(=O)c1nc(Nc2ccc(C(=O)O)cc2)c2ccccc2n1	GDH-TPI counter 31.3
CCC(C)CNC(=O)CN1C(=O)C2CCCCN2C(=O)c2ccccc21 (stereo not drawn)	none (no result: 3CLpro inhibitor, Vc quorum ag, GDH-TPI counter, Mtb FBA inh)
CCCCN(CC)CCNC(=O)c1cn(-c2ccc(Cl)cc2)c(=O)c2ccccc12	none
N#Cc1c(-c2ccncc2)cc(-c2ccc(F)cc2)nc1N	Mtb FBA inh 125
Cc1cccn2cc(-c3ccc(S(=O)(=O)N4CCOCC4)cc3)nc12	Mtb FBA inh 187
C[C@@]12C(=O)N(c3cccc(F)c3)C(=O)N1[C@H](c1ccc(Cl)cc1)[C@@H]1C(=O)N(C3CCCCC3)C(=O)[C@@H]12	none (no result: 3CLpro inhibitor)
CCOc1ccc(C(=O)OCC(=O)Nc2ccc(SC(F)F)cc2)cc1OCC	none
COc1ccc(C(=O)NCCCN(C)CCCNC(=O)c2ccc(OC)cc2)cc1	none
CC1(C)CC(=O)c2sc(NC(=O)CN3CCOCC3)nc2C1	none
